In all, about 81,000 sequences were measured (“one-hybrid fitness for binding NBS DNA”: median about -0.1, highest 2% from about 0.36 on). Many of the other results were omitted from the sample, so the highest values are more common in it than they were.
B1: Caulobacter ParB omega fusion; a variant is named by its letters at X, in order, B8GW30 (parent)
chain: MESVVVGEPGMSEGRRGLGRGLSALLGEVDAAPAQAPGEQLGGSREAPIEILQRNPDQPRRTFREEDLEDLSNSIREKGVLQPILVRPSPDTAGEYQIVAGERAWRAAQRAGLKTVPIMVRELDDLAVLEIGIIENVQRADLNVLEEALSYKVLMEKFERTQENIAQTIGKSXSHVANXMRLLXLPDEVQSYLVSGELTAXHARAIAAAADPVALAKQIIEGGLSVRETEALARKAPNLSAGKSKGGRPPRVKDTDTQALESDLSSVLGLDVSIDHRGSTGTLTITYATLEQLDDLCNRLTRGI

Variants of: B1
Assay: one-hybrid fitness for binding NBS DNA (the Noc-binding site; scaled: cognate 1, non-cognate 0); higher = stronger binding
Details: with NBS DNA site
Procedure, shortened: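 Fitness here means the log change in variant-to-wild-type read ratio between plasmids sequenced before and after selection. That scale was set so cognate equals 1 and non-cognate equals 0. The selection was a bacterial one-hybrid screen of Caulobacter ParB libraries, four specificity codons randomised, in E. coli USO carrying a HIS3 reporter with the site 19 bp from the promoter, grown 48 hours at 37°C on M9-minus-histidine with 0.1 mM IPTG and 5 mM 3-AT.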

| Variant | one-hybrid fitness for binding NBS DNA |
| --- | --- |
| FHAS | ≤ 0.2 |
| ENIG | ≤ 0.2 |
| LRKN | ≤ 0.2 |
| PCWT | ≤ 0.2 |
| QRSA | 0.566 |
| DRRA | ≤ 0.2 |
| QSLA | ≤ 0.2 |
| QRIA | 0.436 |
| QPSA | ≤ 0.2 |
| QRLA | 0.547 |
| QRRA | 0.674 |
| QSSA | ≤ 0.2 |
| QWRA | ≤ 0.2 |
| QCIA | 0.25 |
| QRPA | 0.207 |
| QCLA | 0.304 |
| TTVS | ≤ 0.2 |
| YHRS | ≤ 0.2 |
| YKRY | ≤ 0.2 |
| IDDD | ≤ 0.2 |
| SRTS | ≤ 0.2 |
| TNTI | ≤ 0.2 |
| CWVC | ≤ 0.2 |
| RTKL | ≤ 0.2 |
| CLGT | ≤ 0.2 |
| QRYA | 0.588 |

| Variant | one-hybrid fitness for binding NBS DNA |
| --- | --- |
| QPYA | ≤ 0.2 |
| QREA | 0.288 |
| RATL | ≤ 0.2 |
| AQRI | ≤ 0.2 |
| VVMC | ≤ 0.2 |
| QRPK | ≤ 0.2 |
| QRSK | 0.396 |
| QRCK | 0.388 |
| QSCK | ≤ 0.2 |
| QCHK | ≤ 0.2 |
| QRRK | 0.747 |
| QCCK | ≤ 0.2 |
| QSSK | ≤ 0.2 |
| QRHK | 0.432 |
| QCSK | ≤ 0.2 |
| QSHK | ≤ 0.2 |
| QRWK | 0.239 |
| YTTG | ≤ 0.2 |
| PILC | ≤ 0.2 |
| GPWT | ≤ 0.2 |
| TTST | ≤ 0.2 |
| PSAI | ≤ 0.2 |
| LWNA | ≤ 0.2 |
| HNMG | 0.257 |
| QRNK | 0.488 |
| QRYK | 0.381 |

| Variant | one-hybrid fitness for binding NBS DNA |
| --- | --- |
| QRIK | 0.213 |
| QRGK | 0.445 |
| QRDK | ≤ 0.2 |
| QSGK | ≤ 0.2 |
| QREK | ≤ 0.2 |
| QRFK | 0.295 |
| QCAK | ≤ 0.2 |
| QCGK | ≤ 0.2 |
| QRAK | 0.373 |
| QCNK | ≤ 0.2 |
| TYVS | ≤ 0.2 |
| MKIS | ≤ 0.2 |
| KICD | ≤ 0.2 |
| FCSG | ≤ 0.2 |
| FRQA | ≤ 0.2 |
| QRQK | 0.365 |
| QSQK | ≤ 0.2 |
| QCQK | ≤ 0.2 |
| QPYT | ≤ 0.2 |
| GPYT | ≤ 0.2 |
| QSRT | 0.723 |
| QPRT | ≤ 0.2 |
| GPRT | 0.369 |
| QCYT | 0.503 |
| QCRT | 0.857 |
| GCRT | ≤ 0.2 |

| Variant | one-hybrid fitness for binding NBS DNA |
| --- | --- |
| QNRT | 0.292 |
| QNYT | ≤ 0.2 |
| QSYT | 0.347 |
| VDRR | ≤ 0.2 |
| QPAL | ≤ 0.2 |
| PSKA | ≤ 0.2 |
| SGLS | ≤ 0.2 |
| RPAY | ≤ 0.2 |
| SNWT | ≤ 0.2 |
| PAIL | ≤ 0.2 |
| HYHS | ≤ 0.2 |
| FRPV | ≤ 0.2 |
| PPFR | ≤ 0.2 |
| QLYT | 0.355 |
| QART | 0.716 |
| QIPT | ≤ 0.2 |
| QIYT | 0.335 |
| QLLT | 0.33 |
| QLRT | 0.668 |
| QHLT | 0.337 |
| QHRT | 0.681 |
| QALT | 0.352 |
| QAYT | 0.322 |
| QIRT | 0.608 |
| QHYT | 0.359 |
| ALLT | ≤ 0.2 |

| Variant | one-hybrid fitness for binding NBS DNA |
| --- | --- |
| QWRW | ≤ 0.2 |
| HELN | ≤ 0.2 |
| VNET | ≤ 0.2 |
| TDND | ≤ 0.2 |
| QYNF | ≤ 0.2 |
| HKPS | ≤ 0.2 |
| SLTE | ≤ 0.2 |
| AVAW | ≤ 0.2 |
| NTKR | 0.255 |
| QTVR | 0.558 |
| DTKR | 0.321 |
| QTKR | 1.15 |
| VQPA | ≤ 0.2 |
| YAHE | ≤ 0.2 |
| QHRH | 0.494 |
| QHRD | 0.234 |
| QHRS | 0.627 |
| QHYH | ≤ 0.2 |
| QHYS | 0.324 |
| QHRP | 0.201 |
| SNPD | ≤ 0.2 |
| YDCG | ≤ 0.2 |
| IGGI | ≤ 0.2 |
| EAAG | ≤ 0.2 |
| QLYR | 0.425 |
| QLER | 0.266 |

| Variant | one-hybrid fitness for binding NBS DNA |
| --- | --- |
| QLAR | 0.478 |
| QLSN | ≤ 0.2 |
| QLRR | 0.943 |
| QLIR | 0.294 |
| QLSP | ≤ 0.2 |
| QLPR | 0.232 |
| QLSR | 0.464 |
| QLAP | ≤ 0.2 |
| QLFR | 0.329 |
| QLRD | ≤ 0.2 |
| CSWC | ≤ 0.2 |
| YYPG | ≤ 0.2 |
| WYCF | ≤ 0.2 |
| HGNS | ≤ 0.2 |
| FIMG | ≤ 0.2 |
| PPDN | ≤ 0.2 |
| GYQT | ≤ 0.2 |
| DTTS | ≤ 0.2 |
| TWKT | ≤ 0.2 |
| SACG | ≤ 0.2 |
| QLCR | 0.468 |
| QLCD | ≤ 0.2 |
| QLCP | ≤ 0.2 |
| QLLR | 0.415 |
| QLQR | 0.483 |
| QLHH | ≤ 0.2 |

| Variant | one-hybrid fitness for binding NBS DNA |
| --- | --- |
| QLQH | ≤ 0.2 |
| QLHR | 0.519 |
| QLHP | ≤ 0.2 |
| QLLS | ≤ 0.2 |
| QLQD | ≤ 0.2 |
| QLLP | ≤ 0.2 |
| LLRD | ≤ 0.2 |
| RCWE | ≤ 0.2 |
| ILMW | ≤ 0.2 |
| QNKK | ≤ 0.2 |
| WACV | ≤ 0.2 |
| ARFF | ≤ 0.2 |
| YTQC | ≤ 0.2 |
| KEGR | ≤ 0.2 |
| VEDR | ≤ 0.2 |
| QLGR | 0.496 |
| QLGD | ≤ 0.2 |
| QLGN | ≤ 0.2 |
| NTCV | ≤ 0.2 |
| LCVN | ≤ 0.2 |
| QLHT | 0.393 |
| QIHT | 0.425 |
| QIHN | ≤ 0.2 |
| QFHT | ≤ 0.2 |
| QTHC | 0.248 |
| QTHT | 0.648 |

| Variant | one-hybrid fitness for binding NBS DNA |
| --- | --- |
| QIHK | ≤ 0.2 |
| QTHG | 0.234 |
| QCHT | 0.551 |
| QPHT | ≤ 0.2 |
| QLHG | ≤ 0.2 |
| NTKL | ≤ 0.2 |
| YMTV | ≤ 0.2 |
| HSGS | ≤ 0.2 |
| THQS | ≤ 0.2 |
| HCNT | ≤ 0.2 |
| MGAT | ≤ 0.2 |
| QHHT | 0.419 |
| QWHT | ≤ 0.2 |
| QAHF | ≤ 0.2 |
| QAHC | ≤ 0.2 |
| QHHK | ≤ 0.2 |
| QAHT | 0.414 |
| QNHT | ≤ 0.2 |
| QSHT | 0.429 |
| QHHY | ≤ 0.2 |
